Results filed as inconclusive are left out. Calls of active or inactive are those of the source. How the source made its calls: active means hit-call score of the fitted dose curve at least 0.9, where 1 is the maximum; inconclusive means response in the unintended direction; inactive means score below 0.9.

The target in this test is Peroxisome proliferator-activated receptor gamma (Homo sapiens) (UniProt P37231). Nature of the test: NVS_NR_hPPARg: NovaScreen (NVS) Nuclear Receptor Binding Assay for human Peroxisome Proliferator-activated Receptor gamma (PPARg) (AID 2283370). The method, then: NVS_NR_hPPARg is a biochemical, single-readout assay that uses extracted gene-proteins in a cell-free assay. Measurements were taken 2 hours after chemical dosing in a 384-well plate.NVS_NR_hPPARg is one of one assay component(s) measured or calculated from the NVS_NR_hPPARg assay. It is designed to make measurements of fluorescent polarization, a form of binding reporter, as detected with fluorescence polarization signals by Fluorescence Polarization technology.Data from the assay component NVS_NR_hPPARg was analyzed into 1 assay endpoint. This assay endpoint, NVS_NR_hPPARg, was analyzed in the positive analysis fitting direction relative to DMSO as the negative control and baseline of activity. Using a type of binding reporter, loss-of-signal activity can be used to understand changes in the binding as they relate to the gene PPARG. Furthermore, this assay endpoint can be referred to as a primary readout, because the performed assay has only produced 1 assay endpoint. To generalize the intended target to other relatable targets, this assay endpoint is annotated to the nuclear receptor intended target family, where the subfamily is non-steroidal.
Sequence of Peroxisome proliferator-activated receptor gamma (Homo sapiens) (P37231 whole entry, looked up): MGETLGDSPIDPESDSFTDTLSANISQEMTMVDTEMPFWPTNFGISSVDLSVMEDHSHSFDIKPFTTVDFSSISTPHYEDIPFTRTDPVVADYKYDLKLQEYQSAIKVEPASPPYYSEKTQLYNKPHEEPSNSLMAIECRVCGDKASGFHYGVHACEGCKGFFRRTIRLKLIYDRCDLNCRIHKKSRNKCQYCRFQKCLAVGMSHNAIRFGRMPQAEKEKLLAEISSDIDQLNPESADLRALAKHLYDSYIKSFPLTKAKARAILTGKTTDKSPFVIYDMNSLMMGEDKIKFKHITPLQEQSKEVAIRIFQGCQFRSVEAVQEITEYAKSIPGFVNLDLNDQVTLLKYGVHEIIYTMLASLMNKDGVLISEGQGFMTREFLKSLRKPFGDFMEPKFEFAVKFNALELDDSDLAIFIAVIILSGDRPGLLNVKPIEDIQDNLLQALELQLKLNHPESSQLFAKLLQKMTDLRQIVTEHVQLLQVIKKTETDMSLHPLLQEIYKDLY
Binding assays used specific radioligands (tritiated, iodinated) with non-radioactive competitive displacement ligands in agonist or antagonist protocols (as indicated) and various reference compounds and inhibitors to titrate specific binding to receptors and transporters. Most enzyme assays (CYPs, kinases, phosphatases, proteases, HDACs) used recombinant protein and specific substrates (fluorescence mostly, some colorimetric and radioactive) and inhibitors, followed by a biochemical separation of substrate and product. All assays for the biochemical HTS were initially run in duplicate at a single concentration (10 uM for CYP450 assays and 25 uM for all others). […] Each assay was run with positive and negative controls, and concurrent controls on every plate. The follow-up (secondary) screen tested active chemical-pairs in concentration series, as well as a few additional assays not tested in the primary screen, some selected negative inactives, and several cases re-run in the concentration series for confirmatory purposes.
`CCCCN(CC)C(=O)SCCC`: the compound was classed as inactive.
Same read-out and setting: under `CC(C)(C)OOC(C)(C)C` stands “inactive”; under `O=c1ssc(Cl)c1Cl`, “inactive”.
Take `O=NN1CCCC1`: the outcome was inactive.
Turning to `O=[N+]([O-])c1ccc(Cl)c(Cl)c1`, the AC50 – broadly, the concentration at which the activity in the assay is half-maximal – is 9120 nM (active).
As for `c1ccc(OP(Oc2ccccc2)Oc2ccccc2)cc1`, the compound was called inactive.
With `CCNc1nc(Cl)nc(NC(C)(C)C)n1`, the AC50 was 13.4 nM (active).
Take `CCCCN(CCCC)SN(C)C(=O)Oc1cccc2c1OC(C)(C)C2`: the compound was classed as inactive.
Same read-out and setting: the same measure for `CSC(C)(C)C=NO`: “inactive”; for `ClC1=C(Cl)C2(Cl)C3C(Cl)C(Cl)CC3C1(Cl)C2(Cl)Cl` (stereo not given): “inactive”.
Consider `O=P(Oc1ccccc1)(Oc1ccccc1)Oc1ccccc1`, for which the half-maximal activity concentration (AC50) is 2.29 nM (active).
Regarding `CCOS(=O)(=O)OCC`, the call was inactive.
Still for that read-out and setting: the same measure for `CCCCCCCc1ccc(O)cc1`: “inactive”; for `ClC(Cl)c1ccccc1`: “inactive”.
Turning to `c1ccc2c(c1)Nc1ccccc1S2`, the call was inactive.
Same read-out and setting: under `Nc1ccc2ccccc2c1` stands “inactive”.
Same read-out and setting: under `CCOP(=S)(OCC)SCSCC` stands “inactive”.
Still for that read-out and setting: under `O=S(=O)(c1ccc(O)cc1)c1ccc(O)cc1` stands “inactive”.
Take `CCOC(=O)c1ccccc1N`: the outcome was inactive.
The same measure, in the same setting: the same measure for `CC1(C)CN=C(NN=C(/C=C/c2ccc(C(F)(F)F)cc2)/C=C/c2ccc(C(F)(F)F)cc2)NC1`: “inactive”.

Source of the values: PubChem BioAssay (EPA / NIEHS).
